PubChem BioAssay (EPA / NIEHS)
Values joined by “and” are separate entries in the source; they are usually repeats but may differ in a detail not shown here. Equal entries are not always repeated. The source holds several records for some structures; these can differ, active in one and inactive in another. Active and inactive are the calls of the source. Rule for the calls: active = hit-call score of the fitted dose curve at least 0.9, where 1 is the maximum; inactive = score below 0.9.

Tests used:
[1] = ATG_GLI_CIS: Attagene CIS-FACTORIAL HepG2 Assay for human Zinc Finger Protein GLI1 (AID 2282945); settings: HepG2, Attagene cis-factorial reporter mRNA, GLI element; actives raise or lower the signal
How it was run: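 Bidirectional curve fits relative to DMSO, using reporter mRNA levels from RT-PCR plus capillary electrophoresis. Cells were HepG2 transiently carrying cis-regulated reporter constructs, harvested 24 h after dosing.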

[2] = biological target: Bile acid receptor (Homo sapiens) (UniProt Q96RI1); assay: ATG_IR1_CIS: Attagene CIS-FACTORIAL HepG2 Assay for human Nuclear Receptor Subfamily 1 Group H Member 4 (NR1H4), IR1 submotif (AID 2282946); settings: IR1 reporter transcription, actives raise or lower the signal
How it was run: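 Cells (human HepG2) carry transiently transfected cis-promoter reporter transcription units. Compounds are incubated 24 h, total RNA is reverse-transcribed and amplified, and labelled fragments are resolved by capillary electrophoresis. Curves use DMSO as baseline.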

[3] = ATG_GRE_CIS: Attagene CIS-FACTORIAL HepG2 Assay for human Glucocorticoid Response Elements (GRE) (AID 2282947); settings: HepG2 GRE cis-reporter, Attagene multiplex mRNA; actives raise or lower the signal
How it was run: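 Assay uses human hepatoma HepG2 cells transfected with cis-promoter reporter units, exposed 24 h. mRNA from reporters detected by RT-PCR plus capillary electrophoresis; DMSO serves as negative control and baseline.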

[4] = ATG_ISRE_CIS: Attagene CIS-FACTORIAL HepG2 Assay for human Interferon Regulatory Factor 1 (IRF1) binding to an Interferon-Stimulated Response Element (ISRE) (AID 2282948); settings: HepG2 ISRE cis-reporter (Attagene), mRNA transcription readout; actives raise or lower the signal
How it was run: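 HepG2 cells transiently transfected with multiplexed cis-promoter reporter units; after 24 h compound exposure, reporter mRNA quantified by RT-PCR, FAM labelling, HpaI digestion and capillary electrophoresis. Bidirectional fit versus DMSO baseline.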

[5] = ATG_M_32_CIS: Attagene CIS-FACTORIAL HepG2 Assay for M32 Transcription Factor (Internal Marker) (AID 2282949); settings: HepG2 Attagene cis-factorial M32 reporter, mRNA; actives raise or lower the signal;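 note: background control marker of the multiplexed CIS panel rather than a real target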
How it was run: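 Following 24 h chemical exposure of HepG2 cells transiently expressing cis-promoter reporter constructs, reporter transcript levels were determined by RT-PCR with fluorescent labelling and capillary electrophoresis, then fitted bidirectionally against DMSO.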

[6] = ATG_M_06_CIS: Attagene CIS-FACTORIAL HepG2 Assay for M06 Transcription Factor (Internal Marker) (AID 2282950); settings: HepG2 Attagene CIS-FACTORIAL M06 internal marker reporter; actives raise or lower the signal
How it was run: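 Measured 24 h post-dosing in transiently transfected HepG2 cells, this internal-marker endpoint reports reporter mRNA via RT-PCR with fluorescent primer extension and capillary electrophoresis. DMSO served as negative control and baseline for bidirectional fitting.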

[7] = biological target: Hypoxia-inducible factor 1-alpha (Homo sapiens) (UniProt Q16665); assay: ATG_HIF1a_CIS: Attagene CIS-FACTORIAL HepG2 Assay for human Hypoxia Inducible Factor 1 (HIF1A) (AID 2282951); settings: HepG2 Attagene cis-factorial HIF1a reporter transcription; actives raise or lower the signal
How it was run: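 In this multiplexed cell assay, HepG2 cells bearing transfected cis reporters are dosed for 24 h and reporter mRNA is read by RT-PCR plus capillary electrophoresis; signal increases and decreases are both scored against DMSO.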

[8] = biological target: Hepatocyte nuclear factor 6 (Homo sapiens) (UniProt Q9UBC0); assay: ATG_HNF6_CIS: Attagene CIS-FACTORIAL HepG2 Assay for human Hepatocyte Nuclear Factor 6 (HNF6) (AID 2282952); settings: HepG2 Attagene cis-factorial HNF6 reporter transcription; actives raise or lower the signal
How it was run: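 HepG2 cells transiently transfected with cis-element-driven multiple reporter transcription units, dosed 24 h; reporter mRNA quantified by RT-PCR, FAM primer extension, HpaI digestion and capillary electrophoresis; bidirectional fit versus DMSO baseline.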

[9] = biological target: Heat shock factor protein 1 (Homo sapiens) (UniProt Q00613); assay: ATG_HSE_CIS: Attagene CIS-FACTORIAL HepG2 Assay for human Heat Shock Transcription Factor 1 (HSE) (AID 2282953); settings: HepG2 HSE cis-reporter, Attagene RNA transcription; actives raise or lower the signal
How it was run: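 Reporter mRNA induction in HepG2 is measured 24 h after dosing, using transiently transfected multiplexed cis-regulated reporter units. Signal comes from capillary electrophoresis of labelled RT-PCR products, with DMSO as negative control.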

[10] = ATG_PBREM_CIS: Attagene CIS-FACTORIAL HepG2 Assay for human Phenobarbital-responsive Enhancer Module (PBREM) (AID 2282955); settings: HepG2 PBREM cis-reporter, Attagene multiplexed transcription; actives raise or lower the signal
How it was run: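 After a 24 h incubation with test chemical, transfected HepG2 cells yield total RNA; reporter-specific RT-PCR products are fluorescently labelled, HpaI-digested and resolved by capillary electrophoresis against ROX size standards.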

[11] = biological target: Paired box protein Pax-6 (Homo sapiens) (UniProt P26367); assay: ATG_Pax6_CIS: Attagene CIS-FACTORIAL HepG2 Assay for human Paired Box 6 (PAX6) (AID 2282956); settings: HepG2 CIS-FACTORIAL PAX6 reporter transcription, RNA readout; actives raise or lower the signal
How it was run: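 HepG2 cells transiently transfected with multiplexed cis-promoter reporter units (endogenous TF activity) were dosed for 24 h. Reporter mRNA was quantified by RT-PCR, 6-FAM labeling, HpaI digestion and capillary electrophoresis; bidirectional fitting versus DMSO baseline.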

[12] = ATG_PXRE_CIS: Attagene CIS-FACTORIAL HepG2 Assay for human Pregnane X Receptor Element (PXRE) (AID 2282957); settings: HepG2 Attagene CIS-FACTORIAL PXRE reporter, mRNA; actives raise or lower the signal
How it was run: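 HepG2 cells transiently transfected with cis-regulated multiple reporter transcription units; endogenous factor activity measured as reporter mRNA 24 h after dosing. RT-PCR, fluorescent primer extension, HpaI digestion, capillary electrophoresis; bidirectional fit versus DMSO baseline.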

[13] = ATG_PPRE_CIS: Attagene CIS-FACTORIAL HepG2 Assay for human Peroxisome Proliferator-activated Response Element (PPRE) (AID 2282958); settings: HepG2 PPRE cis-element reporter, Attagene transcription factor profiling; actives raise or lower the signal
How it was run: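 Multiplexed reporter transcription units under cis-regulatory promoters were transfected into HepG2 cells to capture endogenous factor activity. A 24 h incubation preceded RNA isolation and fluorescent RT-PCR fragment analysis.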

[14] = ATG_RORE_CIS: Attagene CIS-FACTORIAL HepG2 Assay for human RAR-related Orphan Receptor Element (RORE) (AID 2282959); settings: HepG2 Attagene cis-factorial RORE reporter, mRNA; actives raise or lower the signal
How it was run: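 Fluorescence intensity of reporter-specific cDNA fragments, separated by capillary electrophoresis, gives the signal. Source: HepG2 liver cells transiently transfected with cis-element reporters and exposed 24 h; DMSO-normalized bidirectional fit.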

[15] = ATG_Sox_CIS: Attagene CIS-FACTORIAL HepG2 Assay for human SRY-box transcription factor (SOX) (AID 2282960); settings: HepG2 Attagene cis-factorial SOX reporter, mRNA; actives raise or lower the signal
How it was run: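 After 24 h of chemical treatment, transfected HepG2 reporter cells are lysed for total RNA. Transcript levels come from RT-PCR with labelled primer extension and capillary electrophoresis, analysed bidirectionally versus DMSO.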

[16] = biological target: Transcription factor Sp1 (Homo sapiens) (UniProt P08047); assay: ATG_Sp1_CIS: Attagene CIS-FACTORIAL HepG2 Assay for human Specificity Protein 1 (Sp1) (AID 2282961); settings: HepG2 Sp1 cis-reporter transcription, actives raise or lower the signal
How it was run: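 Sp1-driven reporter mRNA, read as capillary electrophoresis fluorescence after RT-PCR, in transiently transfected HepG2 cells dosed for 24 h; signal change in either direction relative to DMSO.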

[17] = ATG_SREBP_CIS: Attagene CIS-FACTORIAL HepG2 Assay for human Sterol Regulatory Element Binding (SREBP) (AID 2282962); settings: HepG2 Attagene cis-factorial SREBP reporter, mRNA; actives raise or lower the signal
How it was run: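 HepG2 cells transiently transfected with multiplexed cis-element reporter units report endogenous transcription factor activity. After 24 h of chemical exposure, reporter mRNA was quantified by RT-PCR, 6-FAM labelling, HpaI digestion and capillary electrophoresis; bidirectional fits used DMSO as baseline.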

[18] = biological target: Signal transducer and activator of transcription 3 (Homo sapiens) (UniProt P40763); assay: ATG_STAT3_CIS: Attagene CIS-FACTORIAL HepG2 Assay for human Signal Transducer and Activator of Transcription 3 (STAT3) (AID 2282963); settings: HepG2, Attagene cis-factorial STAT3 reporter transcription; actives raise or lower the signal
How it was run: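 After a 24 h compound incubation, total RNA from MRTU-transfected HepG2 cells was converted to cDNA and reporter sequences PCR-amplified, labelled and profiled by capillary electrophoresis. Gain and loss of signal were referenced to DMSO.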

[19] = ATG_TA_CIS: Attagene CIS-FACTORIAL HepG2 Assay for human TA Basal Promoter (AID 2282964); settings: HepG2 Attagene CIS-factorial TA basal promoter reporter; actives raise or lower the signal
How it was run: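 Cis-factorial format in HepG2: reporters report endogenous factors, not chimeric Gal4 fusions. After 24 h treatment, reporter transcripts were measured by RT-PCR-capillary electrophoresis fluorescence, analysed bidirectionally versus DMSO.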

[20] = ATG_MRE_CIS: Attagene CIS-FACTORIAL HepG2 Assay for human Metal Responsive Element (MRE) (AID 2282954); settings: HepG2 MRE cis-reporter transcription, Attagene multiplex; actives raise or lower the signal
How it was run: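 After a 24 h chemical exposure, transiently transfected HepG2 cells yield RNA whose reporter sequences are amplified, FAM-labelled and sized by capillary electrophoresis. Curves are fitted bidirectionally relative to DMSO.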

Measured: AC50

Sequence of Transcription factor Sp1 (Homo sapiens) (P08047 whole entry, looked up): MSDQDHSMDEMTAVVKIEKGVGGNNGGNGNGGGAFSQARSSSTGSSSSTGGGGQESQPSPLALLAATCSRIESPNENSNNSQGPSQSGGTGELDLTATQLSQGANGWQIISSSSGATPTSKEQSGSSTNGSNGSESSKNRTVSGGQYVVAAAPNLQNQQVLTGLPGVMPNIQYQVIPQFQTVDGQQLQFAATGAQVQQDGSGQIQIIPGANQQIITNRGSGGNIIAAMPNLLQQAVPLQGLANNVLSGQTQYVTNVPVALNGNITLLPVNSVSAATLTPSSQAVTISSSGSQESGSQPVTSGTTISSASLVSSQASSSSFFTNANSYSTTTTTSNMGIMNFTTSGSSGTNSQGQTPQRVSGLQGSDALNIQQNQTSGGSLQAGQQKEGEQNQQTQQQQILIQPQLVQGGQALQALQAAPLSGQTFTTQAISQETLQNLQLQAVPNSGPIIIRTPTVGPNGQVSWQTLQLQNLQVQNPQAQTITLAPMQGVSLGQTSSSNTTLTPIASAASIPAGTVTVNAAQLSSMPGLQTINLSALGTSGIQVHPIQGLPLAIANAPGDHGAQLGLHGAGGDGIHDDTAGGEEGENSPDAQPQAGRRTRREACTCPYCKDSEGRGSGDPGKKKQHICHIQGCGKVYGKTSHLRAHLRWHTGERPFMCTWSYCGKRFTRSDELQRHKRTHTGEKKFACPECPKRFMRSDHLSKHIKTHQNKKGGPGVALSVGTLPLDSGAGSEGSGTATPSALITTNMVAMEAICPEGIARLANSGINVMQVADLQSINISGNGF
Sequence of Bile acid receptor (Homo sapiens) (Q96RI1 whole entry, looked up, the tested form may be a part): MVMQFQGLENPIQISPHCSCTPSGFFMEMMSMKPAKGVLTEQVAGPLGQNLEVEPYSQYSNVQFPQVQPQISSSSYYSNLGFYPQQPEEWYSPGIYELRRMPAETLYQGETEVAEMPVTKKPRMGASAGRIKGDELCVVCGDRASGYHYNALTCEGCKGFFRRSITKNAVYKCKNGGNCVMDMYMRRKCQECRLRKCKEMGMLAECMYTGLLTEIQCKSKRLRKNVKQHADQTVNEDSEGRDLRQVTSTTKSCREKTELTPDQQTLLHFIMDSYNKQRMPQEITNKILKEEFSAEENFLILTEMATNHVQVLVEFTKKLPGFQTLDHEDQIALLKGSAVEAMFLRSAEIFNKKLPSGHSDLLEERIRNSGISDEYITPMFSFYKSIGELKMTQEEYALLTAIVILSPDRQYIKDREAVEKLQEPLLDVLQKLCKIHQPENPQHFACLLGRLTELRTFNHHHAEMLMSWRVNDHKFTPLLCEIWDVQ
Sequence of Hypoxia-inducible factor 1-alpha (Homo sapiens) (Q16665 whole entry, looked up): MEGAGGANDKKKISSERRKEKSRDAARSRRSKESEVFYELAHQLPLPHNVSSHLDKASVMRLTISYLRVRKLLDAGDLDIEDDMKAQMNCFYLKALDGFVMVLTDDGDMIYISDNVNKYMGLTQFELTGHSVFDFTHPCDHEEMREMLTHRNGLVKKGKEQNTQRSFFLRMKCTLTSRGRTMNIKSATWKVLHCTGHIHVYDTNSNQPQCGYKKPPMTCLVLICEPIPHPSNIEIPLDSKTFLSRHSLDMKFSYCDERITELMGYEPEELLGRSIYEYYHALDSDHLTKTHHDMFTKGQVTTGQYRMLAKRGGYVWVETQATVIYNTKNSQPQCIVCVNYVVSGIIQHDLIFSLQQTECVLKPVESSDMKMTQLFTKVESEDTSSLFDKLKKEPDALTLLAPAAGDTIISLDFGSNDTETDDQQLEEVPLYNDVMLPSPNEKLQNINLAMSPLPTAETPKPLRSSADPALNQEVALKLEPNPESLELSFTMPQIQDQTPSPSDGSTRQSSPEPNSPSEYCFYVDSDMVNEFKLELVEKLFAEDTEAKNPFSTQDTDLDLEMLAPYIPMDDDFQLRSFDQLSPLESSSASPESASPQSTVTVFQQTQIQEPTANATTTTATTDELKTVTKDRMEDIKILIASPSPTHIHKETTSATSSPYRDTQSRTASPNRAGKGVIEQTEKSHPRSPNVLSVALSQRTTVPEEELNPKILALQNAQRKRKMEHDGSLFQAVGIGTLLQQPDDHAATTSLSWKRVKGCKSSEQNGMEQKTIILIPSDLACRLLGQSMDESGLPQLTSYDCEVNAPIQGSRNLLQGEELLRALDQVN
Sequence of Heat shock factor protein 1 (Homo sapiens) (Q00613 whole entry, looked up): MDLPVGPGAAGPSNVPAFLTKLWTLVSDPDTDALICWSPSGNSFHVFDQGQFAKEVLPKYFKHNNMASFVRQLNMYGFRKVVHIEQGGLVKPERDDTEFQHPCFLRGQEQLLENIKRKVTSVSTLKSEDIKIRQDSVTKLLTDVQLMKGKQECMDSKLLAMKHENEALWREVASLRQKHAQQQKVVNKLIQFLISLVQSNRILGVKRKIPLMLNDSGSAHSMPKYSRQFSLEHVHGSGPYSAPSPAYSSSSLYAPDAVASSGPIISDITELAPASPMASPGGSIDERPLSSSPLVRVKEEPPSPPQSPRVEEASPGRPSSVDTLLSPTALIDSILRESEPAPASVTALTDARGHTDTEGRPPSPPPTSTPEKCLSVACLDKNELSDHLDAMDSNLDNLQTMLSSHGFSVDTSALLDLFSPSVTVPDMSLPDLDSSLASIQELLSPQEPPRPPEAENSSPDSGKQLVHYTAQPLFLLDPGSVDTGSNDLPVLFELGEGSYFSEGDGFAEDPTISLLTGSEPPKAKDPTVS
Sequence of Signal transducer and activator of transcription 3 (Homo sapiens) (P40763 whole entry, looked up): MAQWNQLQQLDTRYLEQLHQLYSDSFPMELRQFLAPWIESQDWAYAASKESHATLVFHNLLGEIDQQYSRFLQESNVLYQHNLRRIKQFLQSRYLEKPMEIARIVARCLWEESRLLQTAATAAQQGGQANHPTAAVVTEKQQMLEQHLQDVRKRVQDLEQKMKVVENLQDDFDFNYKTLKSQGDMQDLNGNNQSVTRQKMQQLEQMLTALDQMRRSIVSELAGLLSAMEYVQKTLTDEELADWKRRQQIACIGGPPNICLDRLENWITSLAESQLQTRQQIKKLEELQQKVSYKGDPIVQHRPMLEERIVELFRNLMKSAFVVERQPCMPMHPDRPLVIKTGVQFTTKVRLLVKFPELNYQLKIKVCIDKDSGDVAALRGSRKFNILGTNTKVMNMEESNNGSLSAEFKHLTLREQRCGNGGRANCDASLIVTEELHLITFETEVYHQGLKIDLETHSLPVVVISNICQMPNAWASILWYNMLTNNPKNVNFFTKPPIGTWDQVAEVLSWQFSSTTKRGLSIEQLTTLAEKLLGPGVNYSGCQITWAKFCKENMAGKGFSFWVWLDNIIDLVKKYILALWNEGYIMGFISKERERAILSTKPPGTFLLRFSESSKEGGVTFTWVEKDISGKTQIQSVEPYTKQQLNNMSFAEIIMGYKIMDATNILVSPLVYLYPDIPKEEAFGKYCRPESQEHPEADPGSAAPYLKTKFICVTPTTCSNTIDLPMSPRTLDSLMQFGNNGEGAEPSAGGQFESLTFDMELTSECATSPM
Sequence of Paired box protein Pax-6 (Homo sapiens) (P26367 whole entry, looked up): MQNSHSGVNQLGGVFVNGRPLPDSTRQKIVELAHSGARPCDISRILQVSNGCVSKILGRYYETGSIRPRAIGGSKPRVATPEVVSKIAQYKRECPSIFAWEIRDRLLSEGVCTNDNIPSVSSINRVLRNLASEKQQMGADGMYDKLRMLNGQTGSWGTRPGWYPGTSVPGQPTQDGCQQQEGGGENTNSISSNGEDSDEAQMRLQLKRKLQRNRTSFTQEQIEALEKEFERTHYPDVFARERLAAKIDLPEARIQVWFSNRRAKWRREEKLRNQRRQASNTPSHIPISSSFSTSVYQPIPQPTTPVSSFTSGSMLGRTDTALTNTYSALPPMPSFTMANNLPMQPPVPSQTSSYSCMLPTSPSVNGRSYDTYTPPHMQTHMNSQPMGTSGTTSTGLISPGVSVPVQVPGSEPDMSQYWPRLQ
Sequence of Hepatocyte nuclear factor 6 (Homo sapiens) (Q9UBC0 whole entry, looked up): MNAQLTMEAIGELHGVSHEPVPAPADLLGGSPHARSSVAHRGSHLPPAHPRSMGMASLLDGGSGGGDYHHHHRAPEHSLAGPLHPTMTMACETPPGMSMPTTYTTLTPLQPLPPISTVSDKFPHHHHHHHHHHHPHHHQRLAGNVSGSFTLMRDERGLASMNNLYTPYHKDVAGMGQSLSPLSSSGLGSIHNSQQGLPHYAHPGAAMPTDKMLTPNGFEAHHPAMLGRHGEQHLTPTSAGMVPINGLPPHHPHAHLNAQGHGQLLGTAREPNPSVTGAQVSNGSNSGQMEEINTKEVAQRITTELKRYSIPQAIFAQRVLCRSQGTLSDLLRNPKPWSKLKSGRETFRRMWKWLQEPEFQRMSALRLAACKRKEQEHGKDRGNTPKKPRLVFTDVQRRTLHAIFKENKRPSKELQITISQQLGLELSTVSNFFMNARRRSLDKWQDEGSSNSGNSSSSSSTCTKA

CCCCOCCO
not listed: [20]
inactive: all other assays above

O=c1c(-c2ccc(O)cc2)coc2cc(O)ccc12
active: [2] 52.6 µM and 100 µM | [13] 42 µM and 52.3 µM | [16] 38.8 µM | [17] 47.5 µM and 91.4 µM
inactive: [1] | [2] | [3] | [4] | [5] | [6] | [9] | [10] | [11] | [12] | [13] | [14] | [15] | [16] | [17] | [18] | [19]

FC(F)(I)C(F)(F)C(F)(F)C(F)(F)C(F)(F)C(F)(F)I
active: [3] 18.1 µM | [11] 16 µM | [19] 16 µM
not listed: [8]
inactive: all other assays above

Oc1cc2ccccc2c2ccccc12
active: [12] 3.71 µM
not listed: [10]
inactive: all other assays above

O=C(O)c1ccccc1C(c1ccc(O)cc1)c1ccc(O)cc1
active: [12] 44.9 µM [middle of 4 runs]
not listed: [2] | [8]
inactive: all other assays above

CC(=O)CC(C)(C)O
active: [12] 25 µM
inactive: [1] | [2] | [3] | [4] | [5] | [6] | [7] | [9] | [11] | [12] | [13] | [14] | [15] | [16] | [17] | [18] | [19]
